Only some compounds are listed: those with a hit (about 10% of all), similar ones and a draw of the others.
Six1-Eya2 inh: Six1/Eya2 interaction inhibition; AlphaScreen GST-Six1/His-Eya2 binding, biochemical; hits give low values; AID 651725; activity change, % (test concentration not listed); Q15475+O00167; 360,000 tested, 0.56% active; in the data active = activity change below about -65%; inconclusive = mostly about -30% to -63%; note: % is set by controls: 0 for no effect and ±100 for the full control effect
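GST-Six1 + His-Eya2 (5X stock: 250/500 nM); Tris pH 8.0, 300 mM NaCl, 0.05% BSA, 0.02% Tween 20; GSH donor/Ni acceptor beads; 1 h 37 °C dark; AlphaScreen readout.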
BAZ2B inh: inhibitors of human BAZ2B bromodomain. AID 504333. Potency, µM (top dose mostly 114 µM), without a hit: at the highest dose activity change, negative = inhibition, actives largely listed as inhibitors. 360,000 tested, 4.4% active. Q9UIF8. AlphaScreen BAZ2B-H3K14Ac peptide displacement; note: potency is the fitted concentration of half-maximal effect; % is set by controls: 0 for no effect and ±100 for the full control effect; nearly all actives have a fitted effect of over 60% in size
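AlphaScreen displacement: compounds (up to 110uM) incubated 30 min at room temperature with a preformed 50 nM BAZ2B/50 nM biotinylated H3K14Ac peptide complex in PBS pH 7.4 with Tween-20. Donor and acceptor beads at 10 ug/mL final added, 20 min light-protected before reading.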
JMJD2A Tudor inh: blocks the human JMJD2A Tudor domain; O75164; AlphaScreen JMJD2A-Tudor / H3K4me3 peptide binding; Potency, µM (top dose mostly 114 µM), for inactives: top-dose activity change, negative = inhibition, usual class: inhibitors; 390,000 tested, 4.4% active; AID 504339; note: potency is the fitted concentration of half-maximal effect; % is set by controls: 0 for no effect and ±100 for the full control effect; nearly all actives have a fitted effect of over 50% in size
Target sequence (O75164 whole entry, looked up, the tested form may be a part): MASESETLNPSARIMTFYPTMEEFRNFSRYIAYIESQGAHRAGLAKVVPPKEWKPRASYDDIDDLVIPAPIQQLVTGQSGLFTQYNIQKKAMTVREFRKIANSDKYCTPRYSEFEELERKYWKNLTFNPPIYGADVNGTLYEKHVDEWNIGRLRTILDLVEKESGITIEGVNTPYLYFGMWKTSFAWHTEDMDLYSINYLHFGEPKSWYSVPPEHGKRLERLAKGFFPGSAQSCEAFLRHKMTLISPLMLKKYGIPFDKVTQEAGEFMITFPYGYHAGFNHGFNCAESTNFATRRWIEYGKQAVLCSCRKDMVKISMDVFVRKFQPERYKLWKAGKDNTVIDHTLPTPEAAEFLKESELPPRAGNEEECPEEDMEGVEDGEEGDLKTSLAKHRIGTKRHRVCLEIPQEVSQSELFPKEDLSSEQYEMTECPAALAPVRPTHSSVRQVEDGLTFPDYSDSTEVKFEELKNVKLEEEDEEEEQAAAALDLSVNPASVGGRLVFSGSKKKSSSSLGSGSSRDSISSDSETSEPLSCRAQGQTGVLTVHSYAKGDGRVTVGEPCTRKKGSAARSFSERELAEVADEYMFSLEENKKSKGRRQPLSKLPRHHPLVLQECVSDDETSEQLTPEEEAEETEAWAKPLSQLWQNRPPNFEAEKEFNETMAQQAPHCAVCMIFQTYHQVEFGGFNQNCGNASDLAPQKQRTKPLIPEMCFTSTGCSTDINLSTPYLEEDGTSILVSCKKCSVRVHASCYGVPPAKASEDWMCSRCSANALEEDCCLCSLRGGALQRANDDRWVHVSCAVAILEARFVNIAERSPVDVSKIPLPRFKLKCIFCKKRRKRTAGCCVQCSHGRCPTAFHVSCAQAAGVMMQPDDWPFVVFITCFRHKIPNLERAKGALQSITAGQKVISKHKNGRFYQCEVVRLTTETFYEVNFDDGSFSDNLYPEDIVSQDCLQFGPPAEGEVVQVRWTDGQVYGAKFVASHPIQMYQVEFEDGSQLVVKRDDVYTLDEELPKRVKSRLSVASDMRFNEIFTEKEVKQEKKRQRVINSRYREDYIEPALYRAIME
G9a block: G9a (human) methyltransferase inhibition; AID 504332; 350,000 tested, 8.8% active; G9a H3K9 monomethylation, AlphaScreen, 2 h; Potency, µM (doses to about 102 µM), inactives show top-dose activity, negative = inhibition, actives largely listed as inhibitors; note: potency is the fitted concentration of half-maximal effect; % is set by controls: 0 for no effect and ±100 for the full control effect; nearly all actives have a fitted effect of over 75% in size
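Compounds were preincubated with 20 nM G9a for 15 min, after which biotinylated H3K9 peptide (500 nM) and SAM (20 uM) started a 2 h room-temperature reaction. Monomethylated product was quantified by antibody-based AlphaScreen chemiluminescence.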
HP1b binding inh: inhibitors of HP1-beta chromodomain binding to methylated histone tails; P83916; AlphaScreen HP1-beta / biotin-H3K9me3 peptide binding; Potency, µM (doses to about 114 µM), for inactives: at the highest dose activity change, negative = inhibition, usual class: inhibitors; 390,000 tested, 0.56% active; AID 540317; note: potency is the fitted concentration of half-maximal effect; nearly all actives have a fitted effect of over 70% in size
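AlphaScreen: HP1-beta (50 nM) preformed 30 min with biotin-H3(1-18)K9me3 peptide (50 nM) in PBS pH 7.4, 0.01% Tween-20. Compound added for 30 min at RT, then streptavidin donor/nickel chelate acceptor beads (10 ug/mL) for 30 min.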
CtBP-E1A blk: blocks the CtBP interaction with E1A; AID 651724; AlphaScreen GST-E1A/His-CtBP binding, 1536-well; hits give low values; 340,000 tested, 0.49% active; activity change, % (concentration not given with the values); in the data active = activity change below about -65%; inconclusive = mostly about -30% to -63%; note: % is set by controls: 0 for no effect and ±100 for the full control effect
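AlphaScreen with 125 nM GST-E1A and 125 nM His-CtBP (5X stocks) in Tris pH 8.0, 300 mM NaCl, BSA, Tween 20, TCEP. Compounds preincubated 2 h at 37 deg C, then glutathione donor/nickel acceptor beads added for 1 h at 37 deg C in dark.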
Numbers without * were called inactive; ? = inconclusive; . = no result given; ! = repeats disagree; [ ] = dose if it differs, or a comment. Unless noted, calls come from the whole dose curve; as a rule, active = well fitted inhibition curve with a large enough effect; inconclusive = small, poorly fitted or top-dose-only effect; inactive = no such curve, though single readings can be large or run the other way.

SMILES	Six1-Eya2 inh	BAZ2B inh	JMJD2A Tudor inh	G9a block	HP1b binding inh	CtBP-E1A blk
CCOC(=O)CC1=C(C(=O)OCC)C(c2cccnc2)C(C#N)=C(N)O1 (configuration not stated)	6	-19%	-6%	1%[59 µM]	31%	-1
Cc1cc(Cl)ccc1NS(=O)(=O)c1c(C(=O)N2CCC(C)CC2)c(C)n(C)c1C	.	?	-27%	8%[59 µM]	4%	.
O=C(Nc1cccc(-c2nc3ccccc3c(=O)o2)c1)c1ccccc1	-24	-32%	25µM*	-28%[59 µM]	?	-9
Cc1ccc(NC(=O)CSCC(=O)Nc2ccc(N3CCOCC3)cc2N2CCOCC2)cc1	-2	9%	-19%	50µM*	7%	1
N#C/C(=C\c1ccc(-c2ccccc2[N+](=O)[O-])o1)C(=O)N1CCOCC1	-17	?	-28%	?	11%	-12
C=CCn1c(-c2ccccc2)c[nH]c1=S	-13	-34%	7.9µM*	?	?	-15
C#CCOCCOCCOCCNc1nc(N2CCN(C(=O)[C@H]([C@@H](C)CC)n3cc(CCC(=O)O)nn3)CC2)nc(N2CCN(C(=O)[C@H](Cc3ccc(O)cc3)n3cc(CCO)nn3)CC2)n1	-5	.	?	.	33%	2
CCCCc1nn2c(=O)cc(COC(=O)c3cccc(OC)c3)nc2s1	.	-1%	-5%	13%[59 µM]	2%	.
COc1ccccc1CNC(=O)CCC1N=C2c3ccccc3N=C(SCC(=O)Nc3ccc(F)cc3)N2C1=O (configuration not stated)	.	-6%	-6%	13%[59 µM]	9%	.
Cc1cc(C)n2c(SCC(=O)N(CC(C)C)c3c(N)n(CC(C)C)c(=O)[nH]c3=O)nnc2n1	4	0%	-12%	18µM*	26%	5
N#CCN(C(=O)CSc1nnc(C2CC2)n1C1CC1)c1ccccc1	8	.	.	.	.	-13
C=CC[n+]1c(-c2ccc(OC)c(OC)c2)csc1NNC(=O)Nc1ccccc1	-23	32µM*	?	?	?	-19
CC(=O)N[C@@H](CSC(=O)[C@]1([C@@H](O)C(C)C)NC(=O)[C@H](C)[C@@H]1O)C(=O)O	.	.	.	-23%[12.7 µM]	.	.
O=c1cc(-c2ccccc2Cl)oc2c([N+](=O)[O-])c(O)cc(O)c12	?	?	-32%	50µM*	24%	.
CCCOc1ccc(CCc2n[nH]c(=S)n2Cc2ccccc2)cc1	-12	1%	-34%[57.1 µM]	?	29%	-3
CCc1ccc(NC(=O)C(=O)NCCc2sc3nc(-c4ccc(OC)cc4)nn3c2C)cc1	.	0%	-5%	3%[59 µM]	33%	.
C=CCn1c(C(C)NC(=O)c2ccccc2)n[nH]c1=S (configuration not stated)	0	-2%	10µM*	.	18%	-13
O=C(NCc1ccco1)c1nc2ccccc2s1	-1	-5%	-34%	-16%[12.7 µM]	12%	4
CS(=O)(=O)Nc1cccc(-c2ccc3ncnc(N4CCOCC4)c3c2)c1	.	.	.	7%[0.501 µM]	.	.
CCOc1cccc(C2C(C(=O)c3cccs3)=C(O)C(=O)N2Cc2cccnc2)c1 (configuration not stated)	2	-29%	-13%	56µM*	30%	-7
COc1ccccc1NC(=O)Nc1nc(CC(=O)Nc2ccc(OC)c(OC)c2)cs1	-8	1%	-8%	20%[2.33 µM]	14%	-3
OCC[C@@H]1C[C@H](O)[C@@H](O)[C@@]2(CCCc3ccccc3O2)O1	1	-18%	-21%	28µM*	45%	6
CCN1CCN(C(=O)Nc2cccc3ccccc23)CC1	-1	?	-1%	40µM*	21%	1
O=C(Nc1ccc(S(=O)(=O)Nc2ncccn2)cc1)C1=COCCO1	-8	-6%	-22%	32µM*	34%	8
CCOC(=O)c1c(C)nc(C)c(C(=O)OCC)c1-c1ccc(O)c(OC)c1	7	8%	-22%	8.9µM*	?	-5
SMILES	Six1-Eya2 inh	BAZ2B inh	JMJD2A Tudor inh	G9a block	HP1b binding inh	CtBP-E1A blk
CCc1ccc(-n2c(=O)c3c4c(sc3n(Cc3ccccc3C#N)c2=O)CCC4)cc1	.	5%	0%	-31%[59 µM]	25%	.
Cc1ccccc1NC(=O)CSc1nnc(Cc2cccn2C)n1-c1ccc(F)cc1	-5	?	-31%	?	9%	-3
CC(C)c1nnc(NC(=O)CN2C(=O)c3ccccc3C2=O)s1	5	-35%	-25%	.	42%	1
Brc1ccc(CN2CCc3nc(Nc4ccccc4)ncc3C2)s1	.	-35%	?	?	26%	.
O=C(NNc1cccc([N+](=O)[O-])c1)/C(=C\c1cccnc1)NC(=O)c1ccccc1	0	-24%	-8%	50µM*	24%	.
CCOC(=O)C1=C(CN2CCN(c3ccccc3)CC2)NC(=O)NC1c1ccc(C)cc1 (configuration not stated)	.	.	-20%	-58%[59 µM]	4%	.
CC(C)(C)NC(=O)CCc1nnc(Cc2c[nH]c3ccccc23)o1	-2	18%	-15%	45µM*	35%	-20
Cc1ccc2cc(COC(=O)c3ccncc3)c(=O)[nH]c2c1	1	12%	-14%	50µM*	8%	0
COc1ccc(NC(=O)c2ccccc2O)c(OC)c1	0	23%	-17%	-1%	21%	5
COc1ccc(C2(c3ccc(O)cc3O)CC(c3ccccc3Cl)NC(=S)N2)cc1 (configuration not stated)	-14	28µM*	50µM*	?	?	-13
Cc1cccc(CC(=O)Nc2ccc3nc(N4CCC(C)CC4)cc(C)c3c2)c1	.	22%	16%	18%[59 µM]	85%	.
CN(Cc1ccon1)C(=O)CC1C(=O)NCCN1Cc1cccc(Oc2ccccc2)c1 (configuration not stated)	0	?	-27%	?	34%	-7
S=C(NCCCCNC(=S)NCc1ccccc1)NCc1ccccc1	-13	-20%	-1%	45µM*	-11%	-22
CCCn1c2ccccc2c2cnn(CC(=O)NCCc3ccc(S(N)(=O)=O)cc3)c(=O)c21	.	-2%	8%	3%[59 µM]	21%	.
Cc1ccc(S(=O)(=O)C/N=C(/NC(=S)N(c2ccccc2)c2ccccc2)c2ccccc2)cc1	-3	14%	?	10µM*	9%	3
C#CCOCCOCCOCCNc1nc(N2CCN(C(=O)C(Cc3cc4ccccc4[nH]3)n3cc(C(N)C(C)CC)nn3)CC2)nc(N2CCN(C(=O)C(Cc3cc4ccccc4[nH]3)n3cc(C(N)C(C)CC)nn3)CC2)n1 (configuration not stated)	-28	28µM*	28µM*	-103%[59 µM]	?	-27
N#CCSc1ccsc1C(=O)Nc1ccc(F)cc1	14	4%	-8%	7.9µM*	?	45
COc1cc(-c2n[nH]c(=S)n2-c2cccc(C(F)(F)F)c2)cc(OC)c1OC	4	5%	89µM*	?	13%	6
O=C(CS(=O)(=O)c1cccc2nsnc12)NCc1ccccc1	.	9%	-6%	5%[59 µM]	27%[57 µM]	.
COCCNC(=O)CCCn1c(SCc2ccccc2Cl)nc2c(sc3ccccc32)c1=O	.	27%	-21%	31%[59 µM]	45%	.
CC(Sc1nc2ccccc2o1)C(=O)O (configuration not stated)	1	-7%	1%	50µM*	37%	3
COc1ccc(CCC(=O)N2CCCC(Nc3ccc(C)c(C)c3)C2)cc1OC (configuration not stated)	-9	?	?	45µM*	-14%	-9
Cc1ccc(NC(=O)CS(=O)CC(=O)NCCCN(C)c2ccccc2)cc1 (configuration not stated)	3	9%	-10%	40µM*	10%	-1
O=c1c2oc3ccccc3c2n(Cc2ccccc2Cl)c(=O)n1Cc1ccco1	.	-37%	-3%	-42%[59 µM]	4%	.

From PubChem BioAssay
